DYRK1A inh: blocks rat Dyrk1A kinase activity; ADP-Glo luminescence, NFATc1 peptide; inhibition, % at 12.5 µM; 0.43% of 310,000 active; in the data active means inhibition above about 50%
SMARCA2 activ: activators of SMARCA2 function; MG213 cells, MMTV-luciferase reporter, dexamethasone, overnight; activation, % at 9.1 µM; 1% of 370,000 active; AID 652017; in the data active means activation above about 7.8%
dFosB act-1: mouse delta FosB homodimer activation; purified delta FosB, TAMRA-CDK5 oligo fluorescence polarization; percent of positive-control signal above neutral wells; activation, % at 25 µM; P13346; 0.99% of 340,000 active;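 active means mean activation above about 17%, with every replicate also reaching it, limit read from the data, passing the limit was not always enough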
Target sequence (P13346 whole entry, looked up): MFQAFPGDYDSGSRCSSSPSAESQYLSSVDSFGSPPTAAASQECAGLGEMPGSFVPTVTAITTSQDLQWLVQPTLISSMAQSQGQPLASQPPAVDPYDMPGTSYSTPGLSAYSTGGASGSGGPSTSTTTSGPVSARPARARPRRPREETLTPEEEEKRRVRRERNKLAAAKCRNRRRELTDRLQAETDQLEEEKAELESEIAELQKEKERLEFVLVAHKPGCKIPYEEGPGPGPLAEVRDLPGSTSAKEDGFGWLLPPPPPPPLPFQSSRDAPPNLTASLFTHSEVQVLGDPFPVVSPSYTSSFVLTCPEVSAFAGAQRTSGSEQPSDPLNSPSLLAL
CDK5 p35 inh: CDK5/p35 (human) kinase inhibition; Q00535+Q15078; Recombinant CDK5/p35, ADP-Glo luminescence, 60 min; inhibition, % at 10 µM; 0.01% of 330,000 active;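 active means highest replicate inhibition of at least 50% and at least 75% of replicates reaching 50%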
esBAF inh: inhibitors of esBAF chromatin remodeling in mouse ES cells; AID 602393; Bmi1-luciferase knock-in reporter, 24 h; 100% = twice the neutral-well signal; reporter increase, % at 12.5 µM; 2% of 350,000 active; in the data active means activation above about 40%;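 further: a rise in the Bmi1 reporter signal indicates esBAF inhibition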
Rtt109 HAT inh: inhibitors of Candida albicans Rtt109/Vps75 histone acetyltransferase | inhibition, % at 34.9 µM | Q5AAJ8 | purified Rtt109/Vps75, ThioGlo CoA-SH fluorescence, 4 h | 0.16% of 330,000 active;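 active means inhibition of at least 50% in every replicate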
dFosB act-2: delta FosB (mouse) homodimer activation; shares compounds with dFosB act-1; purified delta FosB, TAMRA-CDK5 oligo fluorescence polarization; normalised: neutral wells 0, positive control 100; activation, % at 24.9 µM; 2,400 tested, under 10 active; AID 588690;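 active means highest replicate activation at or above 34% and every replicate reaching that threshold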;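 further: higher polarization means more probe DNA bound by delta FosB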
Hits are given with their value. In the library only some 3.2% were active in any assay of this set; here they are far more common.

COc1ccccc1NS(=O)(=O)c1cccc(NC(=O)Nc2ccc(Cl)cc2)c1 was read as DYRK1A inh inactive, SMARCA2 activ inactive, dFosB act-1 25.7, CDK5 p35 inh inactive, Rtt109 HAT inh inactive and dFosB act-2 inactive.
Screening O=C(Nc1cccc([N+](=O)[O-])c1)Nc1cnccn1 returned SMARCA2 activ inactive, dFosB act-1 27.4, CDK5 p35 inh inactive, Rtt109 HAT inh inactive and dFosB act-2 inactive.
Screening CCOc1ccc(CCN2C(=S)N([C@@H](CC(C)C)CN3CCCC3CN3C(=S)NC[C@@H]3CC(C)C)C[C@@H]2Cc2ccc(O)cc2)cc1 (some centres undefined) returned SMARCA2 activ inactive, dFosB act-1 37.5, CDK5 p35 inh inactive, esBAF inh inactive, Rtt109 HAT inh inactive and dFosB act-2 inactive.
For CC(=O)Nc1cccc(C(=O)N/N=C/c2cccnc2)c1 the results were DYRK1A inh inactive, SMARCA2 activ inactive, dFosB act-1 inactive, CDK5 p35 inh inactive, esBAF inh inactive and Rtt109 HAT inh inactive.
`CN1C(=O)c2cc(NC(=O)c3ccc(F)c(F)c3)ccc2OC[C@@H]2O[C@H](CC(=O)N[C@@H]3CCN(Cc4ccccc4)C3)CC[C@@H]21` gave esBAF inh inactive.
`CNC[C@H]1Oc2ccc(NS(=O)(=O)c3c(C)noc3C)cc2C(=O)N([C@@H](C)CO)C[C@@H]1C` gave esBAF inh inactive.
CCc1ccc(NC(=O)CSc2nc3n[nH]c(C)c3c(=N)n2-c2cccc(OC)c2)cc1 was read as DYRK1A inh inactive, SMARCA2 activ inactive, dFosB act-1 42, CDK5 p35 inh inactive, esBAF inh inactive, Rtt109 HAT inh inactive and dFosB act-2 inactive.
`CCc1ccc2nc(SCC(=O)Nc3ccccc3N3CCOCC3)c(C#N)cc2c1` gave DYRK1A inh inactive, SMARCA2 activ inactive, dFosB act-1 24.3, CDK5 p35 inh inactive, esBAF inh inactive, Rtt109 HAT inh inactive and dFosB act-2 inactive.
For Cc1ccc(-c2nc(NC(=O)CSc3nnnn3-c3ccccc3)ns2)cc1 the results were DYRK1A inh inactive, SMARCA2 activ inactive, dFosB act-1 37.8, CDK5 p35 inh inactive, esBAF inh 83.5, Rtt109 HAT inh inactive and dFosB act-2 inactive.
For COc1cc(OC)c(N(C)S(=O)(=O)c2cccc(C(=O)Nc3nnc(C4CC4)s3)c2)cc1Cl the results were DYRK1A inh inactive, SMARCA2 activ inactive, dFosB act-1 63.4, CDK5 p35 inh inactive, esBAF inh inactive, Rtt109 HAT inh inactive and dFosB act-2 inactive.
COCCCNC(=O)COc1ccc(Cl)c(C)c1 was read as DYRK1A inh inactive, SMARCA2 activ inactive, dFosB act-1 inactive, CDK5 p35 inh inactive, esBAF inh inactive and Rtt109 HAT inh inactive.
Nn1nnc2ccccc21 was read as DYRK1A inh inactive, SMARCA2 activ inactive, dFosB act-1 inactive, CDK5 p35 inh inactive, esBAF inh inactive and Rtt109 HAT inh inactive.
Screening Cc1ccc(C)c(NC(=O)CN2C(=O)NC(CCc3ccccc3)C2=O)c1 (centres undefined) returned DYRK1A inh inactive, SMARCA2 activ inactive, dFosB act-1 34, CDK5 p35 inh inactive, esBAF inh inactive, Rtt109 HAT inh inactive and dFosB act-2 inactive.
For O=C(CSc1ccc(-c2ccc(-n3cccn3)cc2)nn1)Nc1ccccc1F the results were DYRK1A inh inactive, SMARCA2 activ inactive, dFosB act-1 25, CDK5 p35 inh inactive, Rtt109 HAT inh inactive and dFosB act-2 inactive.
For COc1ccc(-c2nc(C(N)=O)c3[nH]c(=O)n(-c4cccc(Cl)c4)c3n2)cc1OC the results were DYRK1A inh inactive, SMARCA2 activ inactive, dFosB act-1 29, CDK5 p35 inh inactive, esBAF inh inactive, Rtt109 HAT inh inactive and dFosB act-2 inactive.
C[C@H]1CN([C@@H](C)CO)C(=O)CCCn2cc(nn2)CO[C@H]1CN(C)Cc1ccc(C(F)(F)F)cc1 was read as esBAF inh inactive.
Screening CCSc1ccc(C(=O)Nc2ccc(Br)cn2)cc1[N+](=O)[O-] returned DYRK1A inh inactive, SMARCA2 activ inactive, dFosB act-1 19, CDK5 p35 inh inactive, Rtt109 HAT inh inactive and dFosB act-2 inactive.
O=C(COc1c(Br)cc(Br)cc1Br)N/N=C/c1ccco1 was read as dFosB act-1 31, CDK5 p35 inh inactive, esBAF inh inactive, Rtt109 HAT inh inactive and dFosB act-2 inactive.
`C[C@H](CO)N1C[C@H](C)[C@H](CN(C)S(C)(=O)=O)Oc2c(NS(=O)(=O)c3cn(C)cn3)cccc2C1=O` gave esBAF inh inactive.
Screening O=C(C[C@H]1CC[C@H](NC(=O)CC2CC2)[C@H](CO)O1)NCc1ccc(Cl)cc1 returned esBAF inh inactive.
Cc1ccc(-n2nc3c(=O)n(CC(=O)NCc4ccccc4)nc(C)c3c2C)cc1 was read as DYRK1A inh inactive, SMARCA2 activ inactive, dFosB act-1 20.8, CDK5 p35 inh inactive, esBAF inh inactive, Rtt109 HAT inh inactive and dFosB act-2 inactive.
`Cc1nc(OCC(C)C)c2sc3nc4c(cc3c2n1)COC(C)(C)C4` gave SMARCA2 activ inactive.
Screening CCCNC(=O)C[C@@H]1CC[C@@H]2[C@H](COc3ccc(NS(=O)(=O)c4ccccc4C)cc3C(=O)N2C)O1 returned esBAF inh inactive.
Screening Cc1ccc(Cc2nc(-c3cccnc3)no2)cc1 returned DYRK1A inh inactive, SMARCA2 activ inactive, dFosB act-1 inactive, CDK5 p35 inh inactive, esBAF inh inactive and Rtt109 HAT inh inactive.
Cc1ccc(-n2nnnc2SCC(=O)Nc2cccnc2Cl)cc1 was read as DYRK1A inh inactive, SMARCA2 activ inactive, dFosB act-1 inactive, CDK5 p35 inh inactive and Rtt109 HAT inh inactive.
COc1ccc(-c2cccc(-c3cc(=O)oc4cc(OC)cc(OC)c34)c2)cc1 was read as DYRK1A inh inactive, SMARCA2 activ inactive, dFosB act-1 inactive, CDK5 p35 inh inactive, esBAF inh inactive and Rtt109 HAT inh inactive.
Screening CCOC(=O)Nc1cccc(OCC(=O)Nc2ccc3c(c2)CCC3)c1 returned SMARCA2 activ inactive, dFosB act-1 23.0, CDK5 p35 inh inactive, esBAF inh inactive, Rtt109 HAT inh inactive and dFosB act-2 inactive.
`C[C@@H]1CCCCO[C@@H](CN(C)C(=O)Nc2cccc3ccccc23)[C@H](C)CN([C@@H](C)CO)C(=O)c2cc(NS(=O)(=O)c3cn(C)cn3)ccc2O1` gave esBAF inh inactive.
CCC(=O)N1C[C@H](C)[C@@H](OC)CN(C)C(=O)c2ccc(NC(=O)c3cnccn3)cc2OC[C@H]1C was read as esBAF inh inactive.
For O=C(NCc1ccc2c(c1)OCO2)c1ccc2c(=O)n(C3CCCC3)c(=O)[nH]c2c1 the results were DYRK1A inh inactive, SMARCA2 activ inactive, dFosB act-1 40, CDK5 p35 inh inactive, esBAF inh inactive, Rtt109 HAT inh inactive and dFosB act-2 inactive.

Bioassay records as filed in PubChem.
